Activity calls are given as the source filed them. Rule for the calls: active = hit-call score of the fitted dose curve at least 0.9, where 1 is the maximum; inactive = score below 0.9.
Read-out: not listed separately
Experiment: BSK_SAg_PBMCCytotoxicity: PBMC Cytotoxicity Assessment in the BioMAP Diversity Plus: SAg Assay (AID 2283093);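 note: PBMC viability measured as Alamar Blue reduction fluorescence at 546/580 nm; fitted both ways against DMSO so a hit may be loss or gain of signal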;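 for AC50: PBMC superantigen activated with SEB plus TSST-1 one hour after compound addition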
Conditions: primary human HUVEC with PBMC
Procedure, shortened: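 HUVEC/PBMC co-culture; PBMC exposed to chemical 1 h before SEB and TSST-1 activation (20 ng/mL each), incubated 90 h, then Alamar Blue 6 h, fluorescence 546/580 nm. Bidirectional fit versus DMSO baseline.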

Row | Compound | AC50 | outcome
1 | O=C1C(Cl)=C(Cl)C(=O)C(Cl)=C1Cl | 15.1 µM (active) | 
2 | N#CCCCCC#N |  | inactive
3 | CC(C)(c1cc(Cl)c(O)c(Cl)c1)c1cc(Cl)c(O)c(Cl)c1 | 36.3 µM (active) | 
4 | COCC(=O)N(c1c(C)cccc1C)N1CCOC1=O |  | inactive
5 | CC(C)CCCCCCCOP(=O)(Oc1ccccc1)Oc1ccccc1 | 31 µM (active) | 
6 | C=CCN(CC=C)C(=O)C(Cl)Cl |  | inactive
7 | c1ccc(Nc2ccc3ccccc3c2)cc1 |  | inactive
8 | Cc1ccc(OP(=O)(Oc2ccc(C)cc2)Oc2ccc(C)cc2)cc1 (tested in a mixture with another compound) |  | inactive
9 | O=S(=O)(c1ccccc1)c1ccccc1 |  | inactive
10 | CC(=O)/C=C/c1ccccc1 |  | inactive

Read-out: Interleukin-8 (IL8), CXCL8 (gene 3576)
Experiment: BSK_SAg_IL8: BioMAP Diversity Plus: SAg Assay for Interleukin-8 (IL8) Biomarker Activity (AID 2283094)
Conditions: primary human HUVEC with PBMC; actives raise or lower the signal
Procedure, shortened: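 Human umbilical vein endothelial cells co-cultured with PBMC, stimulated with superantigen; IL-8 measured by ELISA 24 h after chemical dosing. Bidirectional fitting versus DMSO; SRB staining in parallel cultures tracks cytotoxicity.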

Row | Compound | AC50 | outcome
11 | O=C1C(Cl)=C(Cl)C(=O)C(Cl)=C1Cl | 28 µM (active) | 
12 | N#CCCCCC#N |  | inactive
13 | CC(C)(c1cc(Cl)c(O)c(Cl)c1)c1cc(Cl)c(O)c(Cl)c1 | 31 µM (active) | 
14 | COCC(=O)N(c1c(C)cccc1C)N1CCOC1=O |  | inactive
15 | CC(C)CCCCCCCOP(=O)(Oc1ccccc1)Oc1ccccc1 | 11.9 µM (active) | 
16 | C=CCN(CC=C)C(=O)C(Cl)Cl |  | inactive
17 | c1ccc(Nc2ccc3ccccc3c2)cc1 |  | inactive
18 | Cc1ccc(OP(=O)(Oc2ccc(C)cc2)Oc2ccc(C)cc2)cc1 (tested in a mixture with another compound) | 10.6 µM (active) | 
19 | O=S(=O)(c1ccccc1)c1ccccc1 |  | inactive
20 | CC(=O)/C=C/c1ccccc1 |  | inactive

Read-out: not listed separately
Experiment: BSK_SAg_Proliferation: Cell Proliferation Assessment in the BioMAP Diversity Plus: SAg Assay (AID 2283095)
Conditions: primary human HUVEC with PBMC
Procedure, shortened: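 Human umbilical vein endothelial cells co-cultured with PBMC; sulforhodamine B total-protein staining (0.1% SRB after 10% TCA fixation, absorbance 560 nm) at 96 h in sub-confluent culture. Fitted bidirectionally against DMSO.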

Row | Compound | AC50 | outcome
21 | O=C1C(Cl)=C(Cl)C(=O)C(Cl)=C1Cl | 7.77 µM (active) | 
22 | N#CCCCCC#N |  | inactive
23 | CC(C)(c1cc(Cl)c(O)c(Cl)c1)c1cc(Cl)c(O)c(Cl)c1 | 25.9 µM (active) | 
24 | COCC(=O)N(c1c(C)cccc1C)N1CCOC1=O |  | inactive
25 | CC(C)CCCCCCCOP(=O)(Oc1ccccc1)Oc1ccccc1 | 15.8 µM (active) | 
26 | C=CCN(CC=C)C(=O)C(Cl)Cl |  | inactive
27 | c1ccc(Nc2ccc3ccccc3c2)cc1 |  | inactive
28 | Cc1ccc(OP(=O)(Oc2ccc(C)cc2)Oc2ccc(C)cc2)cc1 (tested in a mixture with another compound) | 9.42 µM (active) | 
29 | O=S(=O)(c1ccccc1)c1ccccc1 |  | inactive
30 | CC(=O)/C=C/c1ccccc1 | 13 µM (active) | 

— PubChem BioAssay (EPA / NIEHS)
